NPSR antagonist: neuropeptide S receptor (human) antagonism, cAMP; CHO-NPSR cells, cAMP TR-FRET, antagonist mode; Q6W5P4; Potency, µM (doses to about 38.3 µM), without a hit: at the highest dose activity change, negative = inhibition, hits mostly inhibitors; actives 1% (n = 220,000); active = well fitted curve in the direction sought with a large enough effect; inconclusive = small, poorly fitted or top-dose-only effect, or another doubt; inactive = no such curve, though single readings can be large; an effect the other way counts as inactive or inconclusive; note: potency is the fitted concentration of half-maximal effect; nearly all actives have a fitted effect of over 50% in size
ALDH1A1 inh: blocks purified human ALDH1A1 activity | Purified ALDH1A1, NADH fluorescence, propionaldehyde substrate | Potency, µM (doses to about 75.3 µM), for the others: at the top dose activity, negative = inhibition, hits mostly inhibitors | actives 7.3% (n = 220,000);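 note: potency is the fitted concentration of half-maximal effect; plate controls were no enzyme wells and a reference inhibitor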
Target sequence (P00352 whole entry, looked up): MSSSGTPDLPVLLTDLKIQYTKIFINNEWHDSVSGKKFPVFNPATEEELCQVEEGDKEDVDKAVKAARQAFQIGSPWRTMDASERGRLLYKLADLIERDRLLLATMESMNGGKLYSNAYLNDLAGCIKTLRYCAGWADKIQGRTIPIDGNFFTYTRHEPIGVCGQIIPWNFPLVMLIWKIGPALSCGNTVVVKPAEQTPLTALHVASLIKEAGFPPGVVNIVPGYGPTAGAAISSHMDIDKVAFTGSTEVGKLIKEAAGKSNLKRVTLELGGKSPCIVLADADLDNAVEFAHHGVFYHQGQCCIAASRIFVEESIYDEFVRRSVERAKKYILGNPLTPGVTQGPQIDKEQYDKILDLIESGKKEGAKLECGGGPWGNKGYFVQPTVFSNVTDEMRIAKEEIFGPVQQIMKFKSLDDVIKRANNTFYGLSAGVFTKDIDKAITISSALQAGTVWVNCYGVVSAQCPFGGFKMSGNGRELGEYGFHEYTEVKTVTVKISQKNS
PNC inhibitor: perinucleolar compartment assembly inhibition | PC3M PTB-GFP, PNC prevalence imaging, 16 h; stronger effect = lower value | activity change (PNC), negative = inhibition, % at 10 µM | actives 3.1% (n = 140,000);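 active = readout at or below -70, meaning at least 70% loss of cells showing the perinucleolar compartment, a nuclear body marking cancer cells; inconclusive = readout between -30 and a set limit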;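 note: plate controls were DMSO wells for no effect and camptothecin positive control wells for full effect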
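Compounds are pinned in duplicate onto adhered PC3M cells stably expressing GFP-tagged PTB and incubated 16 h at 37 C. Cells are then fixed, nuclei stained with Hoechst, and PNC-positive cells counted.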
IMPase Li cell: IMPase inhibition in cells with lithium potentiation; CHO-M1 cells, IP1 TR-FRET (IP-One), carbachol + lithium; Potency, µM (doses to about 59.4 µM), without a hit: at the top dose activity, negative = IMPase inhibition, most hits filed as inhibitors; actives 0.35% (n = 210,000); active = well fitted curve in the direction sought with a large enough effect; inconclusive = small, poorly fitted or top-dose-only effect, or another doubt; inactive = no such curve, though single readings can be large; an effect the other way counts as inactive or inconclusive;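 note: IP1 builds up when IMPase is blocked and the TR-FRET signal falls; potency is the fitted concentration of half-maximal effect; plate controls were basal vehicle for no effect and high inhibitor control for full effect; nearly all actives have a fitted effect of over 50% in size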
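Test compounds were applied to CHO-M1 cells previously cultured for 16–30 h at 2000 per well. A small lithium amount accompanied them; after 30 min at 37C, IP1 was quantified by TR-FRET.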
HPGD inh: inhibitors of human 15-hydroxyprostaglandin dehydrogenase (HPGD); purified HPGD, NADH fluorescence kinetic, PGE2 substrate; actives 4.3% (n = 150,000); Potency, µM, for the others: at the highest dose activity change, negative = inhibition, most hits filed as inhibitors; note: potency is the fitted concentration of half-maximal effect
Target sequence (P15428 whole entry, looked up): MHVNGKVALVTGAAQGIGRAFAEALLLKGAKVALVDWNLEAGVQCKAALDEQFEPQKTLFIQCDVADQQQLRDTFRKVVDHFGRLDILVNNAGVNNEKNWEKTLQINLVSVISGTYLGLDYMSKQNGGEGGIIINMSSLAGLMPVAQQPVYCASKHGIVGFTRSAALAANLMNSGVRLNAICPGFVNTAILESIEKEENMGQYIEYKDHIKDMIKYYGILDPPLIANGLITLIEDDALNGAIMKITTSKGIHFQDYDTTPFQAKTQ
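20 nM HPGD preincubated 15 min at room temperature with compound in 50 mM Tris-HCl pH 8, 0.01% Tween 20. Started with 1 mM NAD+ and 30 uM prostaglandin E2; NADH fluorescence (360/450 nm) read 5 times over 30-s intervals, last minus first.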
IMPase cell inh: membrane-permeable compound that blocks inositol monophosphatase. AID 901. 120,000 tested, under 10 active. inhibition (IP1 accumulation), % at 46.1 µM. CHO-M1 cells, IP1 accumulation, HTRF TR-FRET ratio; active = well fitted curve in the direction sought with a large enough effect in the signal ratio, not every such curve was filed as active; inconclusive = small, poorly fitted or top-dose-only effect, or a change in a side signal; inactive = no such curve, though single readings can be large or run the other way; the % refers to the signal ratio;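 note: cells stimulated with carbachol in lithium chloride buffer; plate controls were DMSO basal wells for no effect and reference inhibitor wells for full effect; higher means more IMPase inhibition seen as more IP1 and lower FRET ratio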
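Measured: the HTRF emission ratio (665/620 nm) plus the 620 nm donor channel, each fitted to the Hill equation to give AC50. Cells were CHO-M1 given compounds up to 46 uM and a 30 min carbachol stimulation at 37C.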
Starred values were filed as active, the others as inactive; ? = inconclusive; · = no result shown; [ ] = another dose, or the depositor's remark. In the library only some 11% were active in any assay of this set; here they are far more common. Unless noted, calls come from the whole dose curve; as a rule, active = well fitted inhibition curve with a large enough effect (not every such curve was filed as active); inconclusive = small, poorly fitted or top-dose-only effect, or another doubt; inactive = no such curve, though single readings can be large or run the other way. Unless noted, % is set by controls: 0 for no effect and ±100 for the full control effect.

SMILES	NPSR antagonist	ALDH1A1 inh	PNC inhibitor	IMPase Li cell	HPGD inh	IMPase cell inh
O=C(CC(NC(=O)c1ccccc1Cl)c1ccccc1)NCCc1ccc(Cl)cc1 (stereo not given)	10%	-3%	-108*	0%	-3%	-1
COC(=O)N[C@H](c1ccccc1)C(C(C)=O)C(=O)OC (stereo not given in full)	·	7%	·	15%	-2%	·
Oc1c(C=Nc2ccccc2)sc(=S)n1Cc1ccccc1	-42%	1.4µM*	·	10%	·	·
Cc1csc(NC(=O)c2cn3ccccc3n2)n1	-3%	?	·	-9%	·	·
Cc1ccc(C23CC4CC(CC(NC(=O)NCCN(C)C)(C4)C2)C3)cc1	13%[46.1 µM]	1%	?	16%[38.3 µM]	1%	8
COc1ccc(N=NC2=C(O)CC(C)(C)CC2=O)cc1	-30%[46.1 µM]	0.89µM*	9	14%[38.3 µM]	32µM*	7
C[C@@H](C(=O)N[C@@H](CO)Cc1ccccc1)[C@H]1C[C@]1(C)[C@H](NC(=O)OCc1ccccc1)c1ccccc1	·	7.1µM*	·	1%	-7%	·
Cc1cc(C)cc(OCC(=O)NCCc2nc3ccccc3[nH]2)c1	15%	-8%	·	-6%	·	-6
COC(=O)c1ccc2c(=O)n(CCN3CCOCC3)c(SCC(=O)C(C)(C)C)nc2c1	-29%[46.1 µM]	13µM*	40	-1%[38.3 µM]	-9%	1
CCOC(=O)CN1C(=O)S/C(=C/c2ccc3c(c2)n(C)c(=O)n3C)C1=O	2%	?	-1	6%	-19%	·
CCOC(=O)Cc1c(C)nc2cc(-c3ccc(C)cc3)[nH]n2c1=O	-19%[46.1 µM]	?	-7	6%[38.3 µM]	?	4
Cc1nc(SCC(=O)Nc2ccnc3ccccc23)n[nH]1	-5%[46.1 µM]	18µM*	6	28%[38.3 µM]	-10%	-3
C#CCCCCCCCCCCCc1ccco1	·	20µM*	·	-9%	-23%	·
COc1ccccc1NS(=O)(=O)c1cccc(C(=O)N/N=C(\C)c2ccc3c(c2)OCCO3)c1	-6%	25µM*	22	10%	-9%	·
CCN(CC)C(=O)CSc1nc2cc3c(cc2c(=O)n1Cc1ccco1)OCO3	-35%	0.89µM*	·	1%	·	·
Cc1onc(-c2c(Cl)cccc2Cl)c1C(=O)NNc1ccccc1	9%	22µM*	·	·	·	·
CCNc1ccccc(C(=O)/C=C/c2ccc3c(c2)OCO3)c1=O	-20%[46.1 µM]	10µM*	-28	31%[38.3 µM]	18µM*	1
Cc1ccc(OCC(=O)NC(=S)Nc2cccc(NC(=O)c3ccccc3Cl)c2)cc1	-27%	13µM*	29	-1%	-9%	·
COc1ccc(NC(=O)CSc2nnc(Cc3cccs3)n2-c2ccc(C)cc2)cc1	-25%[46.1 µM]	16µM*	34	22%[38.3 µM]	-6%	1
CC(=O)Nc1sc(/C(C#N)=C/c2ccc(Cl)c(Cl)c2)nc1-c1ccc(C)cc1	-35%	-14%	?	13µM*	-27%	·
COCC(=O)NC1CCN(CC(=O)Nc2ccccc2[N+](=O)[O-])CC1	1%	-13%	·	12%	·	·
CN(C(=O)COC(=O)c1cc(-c2ccccc2Cl)nc2ccccc12)C1CCS(=O)(=O)C1 (stereo not given)	-8%	?	32	-12%	-15%	6
O=C(NC(=S)Nn1cnnc1)c1cccc(Br)c1	9%	7.9µM*	-27	-7%	22µM*	·
Cc1ccn2cc(-c3ccc(NS(=O)(=O)c4ccccc4)cc3)nc2c1	-13%	-5%	18	6%	22µM*	·
Cn1c(=O)c2c(nc(CN3CCCCC3)n2CCc2ccccc2)n(C)c1=O	-1%[46.1 µM]	?	-18	-3%[38.3 µM]	-4%	2
SMILES	NPSR antagonist	ALDH1A1 inh	PNC inhibitor	IMPase Li cell	HPGD inh	IMPase cell inh
Cc1cc(N2CCCCC2)nc(SCc2ccc(C#N)cc2)n1	?	1.3µM*	1	25%[38.3 µM]	-20%	16
CC(=O)Oc1ccc2oc(=O)c3c(c2c1)CCCN3C(=O)CN1CCN(c2ncccn2)CC1	?	?	66	-8%[38.3 µM]	-9%	0
Cc1ccccc1SCC(=O)NC1CCOC1=O (stereo not given)	0%[46.1 µM]	10%	-6	1%[38.3 µM]	-9%	9
CN1CCN(c2cnn(-c3ccccc3)c(=O)c2Br)CC1	17%	5%	·	12%	·	·
Cc1ccc(CNCC2CCCO2)s1 (stereo not given)	13%[46.1 µM]	-16%	13	43%[38.3 µM]	-15%	-4
O=C(CCn1c(=O)c2ccccc2n(Cc2ccccc2)c1=O)NCc1ccc2c(c1)OCO2	1%[46.1 µM]	2%	-1	22%[38.3 µM]	-5%	-9
Cc1ccc(NS(=O)(=O)c2ccc(Cl)s2)cc1S(=O)(=O)N(C)C	-3%	3.2µM*	-6	-3%	2%	·
NNc1nc2ccc(F)cc2s1	-11%	?	24	2%	-13%	·
Cc1ccc(C2CN(c3ccccc3)CC2C(=O)c2ccc(F)cc2)cc1 (stereo not given)	-16%[46.1 µM]	?	33	1%[38.3 µM]	-7%	-6
CCS(=O)(=O)c1nc(S(=O)(=O)c2ccc(Cl)cc2)c(NCc2ccccn2)s1	-16%	13µM*	·	-2%	·	·
COC(=O)c1sc(NC(=S)NC(=O)c2ccccc2F)nc1C	13µM*	6%	·	?	·	·
C=CCNC(=O)c1ccc(S(=O)(=O)CC)c(Cl)c1Cl	16%	-3%	·	1%	·	·
O=C1c2cccc3cccc(c23)C(=O)N1c1cccnc1	-15%[46.1 µM]	3%	25	·	·	-16
COc1ccc(-c2nsc(SCC(=O)Nc3cc(C)on3)n2)cc1	-12%[46.1 µM]	28µM*	?	19%[38.3 µM]	25µM*	-11
CCc1ccc2c(c1)cc(CN(Cc1ccco1)C(C)=O)c1nnnn12	-13%	?	·	8%	·	·
O=C(c1cccc(C(=O)N2CCN(c3ccccc3F)CC2)c1)N1CCN(c2ccccc2F)CC1	?	?	15	55%[38.3 µM]	-12%	8
O=C(CSc1nc2scc(-c3ccco3)c2c(=O)n1-c1ccccc1)NCC1CCCO1 (stereo not given)	-14%[46.1 µM]	13µM*	-6	23%[38.3 µM]	-9%	-2
CC(C)(C)Cc1nnc(NS(=O)(=O)c2ccccc2)s1	20%	?	·	-2%	·	·
O=C(O)CCc1ccc(-c2ccc(Br)cc2)o1	?	?	?	8.9µM*	?	?
Cn1c(CN2CCCCC2)nc2cc([N+](=O)[O-])ccc21	7%	11µM*	·	1%	·	·
Cc1ccc(S(=O)(=O)N[C@H](C(=O)N2CCC3(O)CCCCC3C2)c2ccccc2)cc1 (stereo not given in full)	-9%[46.1 µM]	?	-25	-8%[38.3 µM]	3%	-5
CC(=O)c1ccc(NC(=O)CSc2nnc3c(n2)[nH]c2ccccc23)cc1	·	·	·	·	·	1
C/C(=N/OC(=O)CC(C)C)c1cc(-c2ccc(Cl)cc2)no1	-5%	5%	·	-1%	·	·
CCOC(=O)c1nnn(-c2nonc2N)c1CN1CCc2ccccc2C1	-24%[46.1 µM]	?	-83*	6%	0%	5

High-throughput results from PubChem BioAssay.
